Compounds with a hit are over-represented: about 7.8% of the library has one in this group of screens.
HCV inhibitor: qHTS Assay for Inhibitors of Hepatitis C Virus (HCV) | Huh7.5.1 HCVcc-Cre infection, luciferase reporter, 44 h | Potency, µM (highest dose often 41.8 µM), hits mostly inhibitors | 3.4% of 340,000 active | AID 651820, 2012; active = well fitted inhibition curve with a large enough effect; inconclusive = small, poorly fitted or top-dose-only effect, or another doubt; inactive = no such curve, though single readings can be large or run the other way
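Infectious HCVcc-Cre (~0.5 moi) was added to cells just after compound, with cells seeded 4 h earlier at 1,000 per well. Luciferase activity after 44 h culture reported infection; substrate was incubated 15 min at room temperature before reading.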
Marburg entry inh: qHTS for inhibitors of binding or entry into cells for Marburg Virus | Marburg virus pseudotyped entry inhibition, cell reporter | Potency, µM (highest dose often 37.8 µM), most hits filed as inhibitors | 1.8% of 300,000 active | AID 540276, 2011; calls by dose curve; tested in HEK293 cells
Lassa entry inh: qHTS for Inhibitors of binding or entry into cells for Lassa Virus; Lassa virus pseudotype entry inhibition, cell reporter; Potency, µM (highest dose often 37.9 µM), actives largely listed as inhibitors; 1.2% of 300,000 active; AID 540256, 2011; calls by dose curve; tested in HEK293 cells; also: nearly all actives have a fitted effect of over 50% in size
Vaccinia mCherry: qHTS for Stage-Specific Inhibitors of Vaccinia Orthopoxvirus: mCherry Reporter Primary qHTS. Vaccinia virus mCherry reporter infection, fluorescence. Potency, µM (titrated, usually from 36.5 µM), actives largely listed as inhibitors. 0.63% of 310,000 active. AID 720579, 2013; calls by dose curve; tested in A549 cells; also: nearly all actives have a fitted effect of over 35% in size
HCMV antiviral: qHTS Assay for inhibitors of the human cytomegalovirus (HCMV); activity change, negative = inhibition, % at 57.5 µM; HFF cells, HCMV-luciferase reporter, 72 h; stronger effect = lower value; 4.5% of 410,000 active; in the data active = activity change below about -60%; inconclusive = no clear call, values can overlap the other calls; inactive = above about -39%
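Human foreskin fibroblasts infected with luciferase-reporter HCMV at MOI 1 PFU/cell, compounds at two doses. Luciferase measured 72 h post infection; normalized to buffer-only basal and Salinomycin (10uM) controls.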
VACV Venus inh: qHTS for Stage-Specific Inhibitors of Vaccinia Orthopoxvirus: Venus Reporter Primary qHTS; 0.46% of 330,000 active; Vaccinia virus Venus reporter expression, fluorescence; Potency, µM (top dose mostly 36.5 µM), hits mostly inhibitors; AID 720580, 2013; calls by dose curve; tested in A549 cells; also: nearly all actives have a fitted effect of over 30% in size
Hits are given with their value; - = inactive; ? = inconclusive; . = no result shown; ! = not confirmed by another sample; [ ] = another dose, or the depositor's remark.

SMILES | HCV inhibitor | Marburg entry inh | Lassa entry inh | Vaccinia mCherry | HCMV antiviral | VACV Venus inh
CCN1/C(=C/c2ccc3cccc(C)c3[n+]2CC)Sc2ccccc21 | 6.31µM | 2.59µM | 6.51µM | . | -103.6 | .
CC(=O)Nc1cc(NC(C)=O)cc(-c2nc3ccccc3[nH]2)c1 | - | - | - | ? | -107.6! | -
COc1ccc(CCNc2cc(N3CCN(C(=O)c4ccc(C)cc4)CC3)ccc2[N+](=O)[O-])cc1OC | - | - | - | . | . | .
CSc1cnc2c(=O)n(C)c(=O)[nH]c2n1 | - | - | - | - | - | -
COc1ccc(OC)c(Nc2nc(C)nc3c2oc2ccccc23)c1 | - | . | . | - | - | ?
Cc1ccc(C)c(NC(=O)c2nc(-c3ccccc3)n(-c3ccccc3)n2)c1 | - | - | - | . | - | .
Cc1ccc(Cl)cc1NC(=O)C(C)n1nnc2sc3c(c2c1=O)CCCC3 (centres undefined) | . | ? | - | - | - | -
CN(C(=O)c1ccc(NC(=O)Cc2ccccc2)cc1)c1ccccc1 | . | - | - | - | - | -
COc1ccc(OC)c(Nc2c3c(nc4ccccc24)CCC3)c1 | ? | 2.8µM | ? | - | -79 | -
O=C(Nc1ccc(F)cc1)c1ccc(-n2cnc3cccnc32)cc1 | . | . | - | - | ? | -
Cc1ccc(NC(=O)Cn2c(=O)n(CCC(=O)NCCc3ccccc3)c(=O)c3ccccc32)cc1 | . | - | ? | - | - | -
Cc1ccc2nc(N3CCC(C(=O)NC4CCCCC4)CC3)sc2c1 | ? | . | . | -[7.34 µM] | - | -[7.34 µM]
NC(=S)n1[nH]c(-c2ccc([N+](=O)[O-])cc2)c(N=Nc2ccccc2[N+](=O)[O-])c1=O | - | . | . | . | - | .
Cc1cc(Oc2nc3ccccn3c(=O)c2/C=C(\C#N)C(=O)NC2CCS(=O)(=O)C2)ccc1Cl (centres undefined) | ? | ? | ? | - | -65.8 | -
CCCCNCCCOc1cccc(Cl)c1Cl | - | 15µM | - | - | - | -
COc1cc2c(cc1NC(=S)Nc1cccc(C(F)(F)F)c1)oc1ccccc12 | 10µM | - | - | ? | - | -
CCn1c(SCC(=O)N/N=C/c2ccc(OC)c(OC)c2)nc2ccccc21 | - | - | - | - | - | -
O=c1c2sc3ccccc3c2n(Cc2cccc(F)c2)c(=O)n1CCc1ccccc1 | . | ? | ? | - | - | -
CCc1ccccc1Nc1cc(C(=O)NC2CCC(C)CC2)c2ccccc2n1 (centres undefined) | . | - | ? | - | -82 | -
Cc1cc(Oc2ccc(-c3ccccc3)cc2)nc(N2CCOCC2)n1 | - | 11.2µM | 3.98µM | . | - | -
Cc1c(CC(=O)NCCC(=O)O)c(=O)oc2cc3oc4c(c3cc12)CCCC4 | - | . | . | . | - | .
O=C(NNc1c2ccccc2nc2ccccc12)c1ccc(O)cc1 | 10µM | 5.8µM | ? | . | ? | .
CCOc1ccccc1NC(=O)c1c2c(nc3ccccc13)C(=O)N(C1CCCCC1)C2 | . | . | ? | - | - | -
CCCCCCCCCCCCCCC(C(=O)O)C(O)(CC(=O)OC)C(=O)O (centres undefined) | . | . | . | - | . | -
C=CCOC(=O)/C(=C\c1ccccc1)NC(=O)c1ccc(C)cc1 | - | . | . | - | -67 | -
SMILES | HCV inhibitor | Marburg entry inh | Lassa entry inh | Vaccinia mCherry | HCMV antiviral | VACV Venus inh
COc1ccc(CCNc2cc(N3CCN(C(=O)c4ccccc4F)CC3)ccc2[N+](=O)[O-])cc1OC | ? | ? | ? | ? | -97 | ?
CCCCn1nc(NC(=O)c2cccs2)c2cc3ccccc3nc21 | ? | 16µM | ? | . | - | .
CNC(=O)/C(C#N)=C/c1c(N(Cc2ccccc2)Cc2ccccc2)nc2c(C)cccn2c1=O | 12.6µM | ? | ? | - | - | ?
C#Cc1cccc(C(=O)NCc2nc(-c3ccccc3NC(C)=O)oc2C)c1 | . | . | . | - | . | -
Cc1cccc(-n2ncc(C(=O)N3CCN(C4CCCCC4)CC3)c2C2CCN(C(=O)OC(C)(C)C)CC2)c1 | . | . | ? | - | - | -
CCOc1ccc(C(=O)N2CCn3c2nc2ccccc23)cc1 | - | ? | ? | - | ? | -
O=C(c1ccncc1)N1CCN(S(=O)(=O)c2ccc3ccccc3c2)CC1 | ? | . | . | . | - | .
c1ccc(CCNc2ncnc3ccccc23)cc1 | 1.1µM | . | . | . | -89 | .
COc1ccc(C(=O)Cn2cc[n+](C)c2)cc1 | 11µM | - | - | - | - | -
O=C(Nc1ccc(Cl)c(S(=O)(=O)N2CCCCC2)c1)c1cnccn1 | - | . | . | . | - | .
O=C(OCC(=O)c1ccc([N+](=O)[O-])cc1)/C(=C/c1ccc(Cl)cc1)NC(=O)c1ccccc1 | - | - | - | - | -65 | -
C=CCOC(=O)/C(=C\c1cccc2ccccc12)NC(=O)c1ccccc1 | 7.9µM | - | - | -[1.46 µM] | - | -
CN1CCN(C(c2ccc(C(F)(F)F)cc2)c2ccc3cccnc3c2O)CC1 (centres undefined) | 11µM | ? | 7.9µM | ? | -97 | -
Cc1cc2c(NC(=O)Nc3ccc(C(C)(C)C)cc3)cccc2nn1 | 14µM | . | . | . | - | .
COc1ccccc1Nc1nc(N)nc(CN2CCN(c3ccccc3F)CC2)n1 | - | - | ? | ? | - | -
O=S(=O)(c1ccc(NC(=S)NCCC(c2ccccc2)c2ccccc2)cc1)N1CCOCC1 | ? | 10µM | 3.5µM | 10µM | -99 | 11µM
CC(C)=CCC/C(C)=C/CNC(=O)C[C@H]1C[C@H](C(=O)N2CCOCC2)[C@@]2(C)c3[nH]c4ccc(Cl)cc4c3CCN2C1=O | - | - | . | ? | -86 | ?
COc1ccc(NC(=O)C2CCN(S(=O)(=O)c3c(C)noc3/C=C/c3ccco3)CC2)cc1 | . | - | - | - | -67 | -
CCOC(=O)[C@]12Cc3c(cc(OC)c(OC)c3OC)[C@H]1N(Cc1ccccc1)C(=O)c1ccccc12 | - | . | . | - | - | -
O=C(OCc1cn([C@@H]2C[C@H](c3ccccc3)N(CC3CCCCC3)C[C@@H]2O)nn1)c1ccccc1 | . | . | - | . | . | .
O=c1c(C=NCCN2CCNCC2)c(O)n(C2CCCCC2)c(=O)n1C1CCCCC1 | ? | 20.6µM | - | - | . | -
CNC(=O)CSc1nc(-c2ccccc2)c(-c2ccccc2)o1 | - | - | - | . | - | .
O=C(NCC1Cc2cc(F)cc(-c3cccnc3)c2O1)c1cnn(-c2ccccc2)c1 (centres undefined) | . | . | . | - | . | -
Cc1ccc(NCc2nnc(SCc3ccc(C#N)cc3)n2Cc2ccco2)c(C)c1 | - | ? | - | - | - | -
Cc1nc(NCc2cnn(C)c2C)sc1-c1ccn(CC2COc3ccccc3O2)n1 (centres undefined) | . | . | . | - | . | -
SMILES | HCV inhibitor | Marburg entry inh | Lassa entry inh | Vaccinia mCherry | HCMV antiviral | VACV Venus inh
COc1cc2nc(N3CCCN(C)CC3)nc(N)c2cc1OC | . | . | . | - | . | -
COc1ccc(/C=C/C(=O)c2cc(F)ccc2OC(=O)c2ccccc2OC)cc1OC | ? | ? | ? | ? | -97 | ?
CNC(=O)c1cc(C(=O)c2ccc(Cl)cc2)c[nH]1 | - | - | - | - | - | -
CCOC(=O)c1c(CN(CC)CC)n(-c2ccccc2)c2ccc(O)cc12 | - | ? | - | ? | - | -
CC(=O)NC(CCS(C)(=O)=O)C(=O)Nc1cc(Cl)ccc1Cl (centres undefined) | - | - | - | - | - | -
CCCN(CCC)S(=O)(=O)c1ccc(C(=O)Nc2cccc(-c3nc4ccccc4[nH]3)c2)cc1 | . | . | ? | - | -88.2 | -

Screening data as filed in PubChem.
